Our source for the growth values is PubChem BioAssay (NCI).

This is part of a sample that, as a whole, favours compounds with a hit. Of some 83,000 tested, about 20% had one in any assay.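 Cells were grown in 96-well plates and exposed to the test compound at a single concentration for 48 hours; results are reported as percent growth, with values below 10 considered active.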 The source made the active and inactive calls.

In the experiment the test system is SF-268 CNS. Nature of the experiment: NCI-60 one-dose screen, 48 h (100 = growth as untreated, 0 = no growth, -100 = all killed). To be noted: 10 µM unless noted.
As for `C=C(C)[C@@H]1CC[C@]2(C(=O)OC)CC[C@]3(C)[C@H](CC[C@@H]4[C@@]5(C)C/C(=C/c6cccc(I)c6)C(=O)C(C)(C)[C@@H]5CC[C@]43C)[C@@H]12`, the growth was 95.1% (inactive). In the case of `N#Cc1c(-c2ccc(Cl)cc2)nc(NN=Cc2ccco2)nc1N1CCOCC1`, the growth was 74.5% (inactive).

On to `C=CC(=O)Nc1cccc(Nc2nc(SC)nc(-c3cccc([N+](=O)[O-])c3)c2C#N)c1`, for which the growth was 74.8% (inactive). For the compound `COc1ccc(/C=C/C(=O)c2ccc(O)c(CN3CCN(c4cc5c(cc4F)c(=O)c(C(=O)O)cn5C4CC4)CC3)c2)cc1`, the growth is 30.3% (inactive).

On to `COc1cc2nc(N3CCCC3)nc(Nc3ccccc3)c2cc1OC`, for which the growth is -0.197% (active). Turning to `COc1cccc(-c2nc3sccn3c2-c2ccnc(NCCNS(=O)(=O)c3ccccc3)c2)c1`, the growth was 31.9% (inactive).

As for `COc1cc(/C=C/C(=O)c2c(C)oc3nc[nH]c(=O)c23)cc(OC)c1OC`, the growth is 81.3% (inactive). As for `C=C(C)[C@@H]1CC[C@]2(C(=O)OC)CC[C@]3(C)[C@H](CC[C@@H]4[C@@]5(C)C/C(=C/c6ccc(OC)cc6)C(=O)C(C)(C)[C@@H]5CC[C@]43C)[C@@H]12`, the growth is 90.7% (inactive). In the case of `O=S(=O)(Nc1ccc(I)cc1F)c1ccc(-c2cnc(C3CC3)o2)cc1`, the growth was 63.3% (inactive).

For the compound `COc1cc2nc(N3CCCC3)nc(NCCc3ccccc3)c2cc1OC`, the growth is 87.2% (inactive).

In the case of `COc1ccc(Nc2nc(SC)nc(-c3cccc([N+](=O)[O-])c3)c2C#N)cc1`, the growth was 71.6% (inactive). In the case of `COc1cc(CNc2oc(-c3ccccc3)c(-c3ccccc3)c2C#N)cc(CN2CCN(C)CC2)c1O`, the growth is 69.8% (inactive). For `COc1ccc(-c2nc3ccc(-c4nc5ccc(N6CCN(c7ccncc7)CC6)cc5[nH]4)cc3[nH]2)cc1OC` the value was 38.4% (inactive); for `O=C1/C(=C/c2cn(-c3ccccc3)nc2-c2ccccc2)SC(=S)N1CCc1ccccc1`, 95.5% (inactive); for `CCCN1CCN(c2ccc3nc(-c4ccc5nc(-c6ccc(OCC)cc6)[nH]c5c4)[nH]c3c2)CC1`, 68.6% (inactive). In the case of `COc1cccc(-c2nc3sccn3c2-c2ccnc(NCCCNS(=O)(=O)c3cccc(F)c3)c2)c1`, the growth is 40.9% (inactive). In the case of `Cn1c(=O)c2c(nc3n(-c4ccc(Cl)cc4Cl)c(Sc4nc(-c5ccccc5)c(C#N)c(=O)[nH]4)cn23)n(C)c1=O`, the growth was 61.9% (inactive). Consider `O=C(/C=C/c1ccccc1)c1ccc(O)c(CN2CCN(c3cc4c(cc3F)c(=O)c(C(=O)O)cn4C3CC3)CC2)c1`, for which the growth is 28.1% (inactive). Turning to `C=CC(=O)Nc1cccc(-c2nc(SC)nc(Nc3ccccc3OC)c2C#N)c1`, the growth is 53.5% (inactive). Regarding `COc1cccc(-c2nc3sccn3c2-c2ccnc(NCCNS(=O)(=O)c3ccc(F)cc3)c2)c1`, the growth was 34.7% (inactive). For the compound `COc1cc2nc(N3CCCC3)nc(NCc3ccccc3)c2cc1OC`, the growth was 87.6% (inactive). Then `N#Cc1c(-c2ccc(Cl)cc2)nc(N/N=C/c2cccc(Br)c2)nc1N1CCOCC1`, with 89.2% (inactive). In the case of `CSc1nc(-c2cccc(NC(=O)CCl)c2)c(C#N)c(=O)n1C`, the growth is 61.5% (inactive). With `C=CC(=O)Nc1cccc(-c2nc(SC)nc(NCCc3ccc(OC)c(OC)c3)c2C#N)c1`, the growth is 61.9% (inactive). Consider `O=C(/C=C/c1cccc([N+](=O)[O-])c1)c1ccc(O)c(CN2CCN(c3cc4c(cc3F)c(=O)c(C(=O)O)cn4C3CC3)CC2)c1`, for which the growth was 43.2% (inactive). `COc1cc(/C=C/C(=O)c2ccc(O)c(CN3CCN(c4cc5c(cc4F)c(=O)c(C(=O)O)cn5C4CC4)CC3)c2)cc(OC)c1OC`: the growth is 54.9% (inactive). Regarding `CC(C)(O)c1cn(CCCCN2C(=O)C(=O)c3ccccc32)nn1`, the growth is 99.7% (inactive).

As to `COC(=O)[C@]12CCC(C)(C)C[C@H]1[C@H]1C(=O)C[C@@H]3[C@@]4(C)c5c([nH]c6ccccc6c5=O)C(C)(C)[C@@H]4CC[C@@]3(C)[C@]1(C)CC2`, the growth is 82% (inactive). With `N=C(N)c1ccc(-c2ccc(-c3ccc4ccccc4c3)s2)s1`, the growth is -6.87% (active). Turning to `C=CC(=O)Nc1cccc(-c2nc(SC)nc(NCCN3CCOCC3)c2C#N)c1`, the growth is 83.8% (inactive). With `COc1cc(C=Nc2oc(-c3ccccc3)c(-c3ccccc3)c2C#N)cc(CN2CCCCC2)c1O`, the growth is 94.9% (inactive). For `CC1=NN(c2nc(-c3ccc(Cl)cc3)c(C#N)c(N3CCOCC3)n2)C(=O)C1`, the growth was 91.1% (inactive). For `COc1cccc(Nc2nc(SC)nc(-c3cccc([N+](=O)[O-])c3)c2C#N)c1`, the growth is 88% (inactive). In the case of `CSc1nc(NCCO)c(C#N)c(-c2cccc([N+](=O)[O-])c2)n1`, the growth is 95.6% (inactive).

Regarding `Cn1c(O)c(N=NC(=O)c2cc(-c3ccccc3)on2)c2ccccc21`, the growth is 100% (inactive). As to `CSc1nc(Nc2cccc(NC(=O)/C(C#N)=C/c3c(Cl)cccc3Cl)c2)c(C#N)c(-c2cccc([N+](=O)[O-])c2)n1`, the growth was 59.6% (inactive). `COc1ccc(-c2nc3ccc(-c4nc5ccc(N6CCN(c7ccccc7)CC6)cc5[nH]4)cc3[nH]2)cc1OC`: the growth was 11.4% (inactive). For `O=C(N=Nc1c(O)[nH]c2ccccc12)c1cc(-c2ccccc2)on1` the value was 101% (inactive). Regarding `O=C1CC(=NCC(=O)n2c(-c3ccccc3)nc3ccccc32)NN1`, the growth is 102% (inactive).
